Screening data deposited in PubChem BioAssay by National Center for Advancing Translational Sciences (NCATS).
ALOX15 inhib: inhibitors of human 15-lipoxygenase (ALOX15); 74,000 compounds, 1.4% hits; Potency, µM (doses to about 57.1 µM), actives largely listed as inhibitors; AID 887; purified 15hLO-1, xylenol orange hydroperoxide absorbance; P16050; also: nearly all actives have a fitted effect of over 55% in size
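Hydroperoxide formed from arachidonic acid (50 uM) by purified human 15hLO-1 (40 nM) oxidizes ferrous iron, and the ferric-xylenol orange complex is read at 573 versus 405 nm. Compounds were preincubated 15 min; reaction ran 6 min at room temperature.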
DNA Pol III inh: blocks replication by bacterial DNA polymerase III holoenzyme; reconstituted DNA polymerase III holoenzyme replication, biochemical; Potency, µM (doses to about 57.1 µM); 71,000 compounds, 0.25% hits; AID 603
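Reconstituted *E. coli* holoenzyme (0.35 nM Pol III, 1 nM beta, 154 nM SSB, 2 nM primase) was preincubated with compound for 15 min at RT. Synthesis on 1.4 nM ssM13Gori ran 35 min, then was stopped with PicoGreen/EDTA and read as dsDNA fluorescence.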
Tau filament bind: binds recombinant human tau filaments; AID 596; P10636; 71,000 compounds, 2% hits; Potency, µM (titrated, usually from 57.1 µM); recombinant tau filaments, thioflavin S fluorescence, 15 h; filaments grown with octadecylsulfate alongside compound;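 also: actives lower thioflavin S fluorescence by blocking filaments or displacing dye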
Target sequence (P10636 whole entry, looked up): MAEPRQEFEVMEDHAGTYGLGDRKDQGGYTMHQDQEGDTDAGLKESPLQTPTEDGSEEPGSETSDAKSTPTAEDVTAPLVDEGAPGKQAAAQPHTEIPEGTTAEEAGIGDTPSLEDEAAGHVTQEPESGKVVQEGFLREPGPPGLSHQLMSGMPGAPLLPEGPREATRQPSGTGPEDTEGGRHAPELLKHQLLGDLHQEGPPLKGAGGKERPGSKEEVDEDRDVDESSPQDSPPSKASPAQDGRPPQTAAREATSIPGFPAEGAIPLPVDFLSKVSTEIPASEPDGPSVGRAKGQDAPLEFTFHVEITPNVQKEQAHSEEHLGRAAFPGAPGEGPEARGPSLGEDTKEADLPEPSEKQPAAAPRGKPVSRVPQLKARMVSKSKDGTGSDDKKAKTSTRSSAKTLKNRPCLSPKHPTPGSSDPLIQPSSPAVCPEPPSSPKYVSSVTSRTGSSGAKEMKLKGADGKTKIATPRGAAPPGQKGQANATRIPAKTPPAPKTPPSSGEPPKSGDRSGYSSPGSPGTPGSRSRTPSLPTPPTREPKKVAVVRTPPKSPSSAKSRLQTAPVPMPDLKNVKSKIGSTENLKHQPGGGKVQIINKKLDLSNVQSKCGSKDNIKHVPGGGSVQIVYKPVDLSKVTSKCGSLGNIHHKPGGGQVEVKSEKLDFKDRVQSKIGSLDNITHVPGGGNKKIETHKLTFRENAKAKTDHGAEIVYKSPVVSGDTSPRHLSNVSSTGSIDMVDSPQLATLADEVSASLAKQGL
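His-tagged recombinant human tau (exons 2, 3 and 10 included), 1 uM, was induced to fibrillize by 30 uM sodium octadecylsulfate with compound present. After 15 h at 37 C, thioflavine S fluorescence (ex 450, em 510 nm) was read.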
Epigenetic mod: epigenetic modulators derepressing GFP locus in mouse cells. mouse C127i GFP locus derepression, cytometry, 30 h. Potency, µM (series often up to 46.1 µM). 68,000 compounds, 0.09% hits. AID 597
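Derepression screen: silenced CMV-GFP reporter in murine C127i cells, 30 h compound incubation at 37 C, washed cells imaged by laser-scanning cytometer to enumerate GFP-expressing objects of 20 to 120 um.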
UbGFP stabilizer: inhibits proteasome, raising ubiquitin-GFP reporter fluorescence; AID 526; Potency, µM (doses to about 45.9 µM), actives largely listed as activators; 67,000 tested, under 10 active; Ubiquitin-GFP reporter cells, proteasome inhibition, GFP fluorescence; response scale: untreated = 0%, 10 µM MG-132 = 100%; active = well fitted activation curve with a large enough effect, not every such curve was filed as active; inconclusive = small, poorly fitted or top-dose-only effect, or another doubt; inactive = no such curve, though single readings can be large or run the other way
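Reporter cells (U2OS, ubiquitin-G76V-GFP fusion) are plated overnight, then treated 4 hr at 37 °C with compound titrations from 46 uM down to 2.9 nM. Activity is scaled against untreated cells and 10 uM MG-132.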
HBB splice mod: modulators of hemoglobin beta chain splicing | Potency, µM (titrated, usually from 46.1 µM), most hits filed as activators | 65,000 compounds, 0.06% hits | HBB splicing reporter cell assay, activation; EGFP reporter with mutant IVS2-654 intron; response scale: normalised to 500 nM splice-correcting PNA | AID 925
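HeLa cells stably expressing EGFP interrupted by mutant beta-globin intron 2 (IVS2-654), 500/well in 2% FCS. Treated with compound for 2 days at 37C. Splicing correction scored as total well GFP intensity (488 nm excitation, 500-520 nm emission); 500 nM antisense PNA served as control.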
Of the large screens only hits and unclear results are named; the others gave an inactive call. Hits are enriched below; roughly 3.2% of the tested compounds scored in any of these assays. Unless noted, calls follow the shape of the dose curve; as a rule, active = well fitted curve in the direction sought with a large enough effect; inconclusive = small, poorly fitted or top-dose-only effect, or another doubt; inactive = no such curve, though single readings can be large; an effect the other way counts as inactive or inconclusive.

CCN(CC)CCNC(=O)c1ccc(Cc2nc3ccccc3[nH]2)cc1	none (no result: DNA Pol III inh, Tau filament bind, Epigenetic mod, UbGFP stabilizer, HBB splice mod)
Cc1ccc2nc(NC(=O)CN(C)S(=O)(=O)c3cccc4nsnc34)sc2c1	Tau filament bind 16µM
Cn1c(=O)c2c(nc(CN3CCN(Cc4ccccc4)CC3)n2CCN2CCOCC2)n(C)c1=O	none
CCOC(=O)c1c(C)c(C(=O)NCCOC)c(C)n1CC	none
CC(C)C(O)(C(C)C)C(C)C	none
Cc1cc(C)cc(NC(=O)Cn2ncn3c(cc4ccccc43)c2=O)c1	none
CC1Cc2ccccc2N1S(=O)(=O)c1cccc2nsnc12 (stereo unspecified)	Tau filament bind 25µM
COC(=O)/C=C\c1cc(O)ccc1O	ALOX15 inhib inconclusive, Tau filament bind inconclusive (no result: HBB splice mod)
Cc1ccc(Cl)cc1N1CCN(C(=O)CCS(=O)(=O)c2cccc3nonc23)CC1	Tau filament bind 13µM
CC[C@]1(O)C[C@H]2CN(CCc3c([nH]c4ccccc34)[C@](C(=O)OC)(c3cc4c(cc3OC)N(C=O)[C@H]3[C@@](O)(C(=O)OC)[C@H](OC(C)=O)[C@@]5(CC)C=CCN6CC[C@]43[C@H]65)C2)C1	ALOX15 inhib inconclusive
COc1ccccc1C[C@@H](Cc1nc2ccccc2[nH]1)c1nc2ccccc2[nH]1	none (no result: ALOX15 inhib, HBB splice mod)
CC(C)(C)CC(C)(C)c1cc(O)c(O)c(CN2CCCCC2)c1	ALOX15 inhib 0.4µM, Tau filament bind inconclusive
COC(=O)CCc1c(C)c(C(=O)c2ccco2)c2ccccn12	ALOX15 inhib 7.9µM
Cc1ccccc1OCCCC(=O)Nc1ccc(N2CCOCC2)cc1	Tau filament bind 3.2µM
COc1cc(OC)cc([C@H](CNc2ncnc3c2ncn3[C@@H]2O[C@@H](CO)[C@H](O)[C@@H]2O)c2ccccc2C)c1	none (no result: ALOX15 inhib)
O=C(c1ccncc1)N1CCC2(CCCN(Cc3nccs3)C2)CC1	ALOX15 inhib 0.2µM
COC(=O)c1ccc(C(NC(=O)OCc2ccccc2)/C(=C/[C@@H](C)C(=O)N[C@@H](CO)Cc2ccccc2)c2cccnc2)cc1 (stereo partly specified)	ALOX15 inhib 25µM (no result: Epigenetic mod, UbGFP stabilizer)
C[C@@]12C[C@H](O)[C@@H]3[C@H](CCC4=CC(=O)CC[C@]43C)[C@H]1CC[C@@H]2c1csc(N)n1	none
O=c1c(O)cccc2cc(O)c(O)c(O)c12	ALOX15 inhib 4µM (no result: DNA Pol III inh, Tau filament bind, Epigenetic mod, UbGFP stabilizer, HBB splice mod)
CC(=O)CC1OC(=O)C(Br)=C1NCc1ccccc1 (stereo unspecified)	Epigenetic mod 13µM
CCCCCCCCCCCCCCCC(=O)NCCc1ccc(O)c(O)c1	none (no result: DNA Pol III inh, Tau filament bind, Epigenetic mod, UbGFP stabilizer)
CN(N=O)c1ccc(/C=C\c2ccnc3ccccc23)cc1	none
CC(C)CNC(=O)O	none
CN(C)c1ccc(NC(=O)Cn2cc3c(n2)CCCC3)cc1	Tau filament bind 13µM
c1cc2c3c(c1)c1c(n3CCNC2)CCCC1	ALOX15 inhib inconclusive, Tau filament bind 32µM (no result: HBB splice mod)
Cc1cc(NC(=O)CCCC(=O)N(CC(=O)NC2CCCCC2)c2ccccc2)no1	ALOX15 inhib 25µM, DNA Pol III inh inconclusive
Cc1cccc(Nc2nn3c(=O)c4ccccc4nc3s2)c1	DNA Pol III inh 3.2µM
COC(=O)[C@@H]1C[C@H]1[C@@H](NC(=O)Oc1ccc(F)cc1)c1ccccc1	none (no result: ALOX15 inhib, Epigenetic mod, UbGFP stabilizer)
Cc1cc(Nc2ccc(N=Nc3ccc(O)c4ncccc34)cc2)nc(C)n1	none
O=C(O)c1c2c(c(O)c3c1CN(C1CCCCC1)CO3)OCN(C1CCCCC1)C2	none
N#Cc1ccc(CN2CCCC3(CCN(C(=O)c4cnccn4)CC3)C2)cc1	none
CCc1cccc(NC(=O)Cn2cc3c(n2)CCCC3)c1	none
NC(N)=NC[C@H](N)C(=O)O	none
Cc1nc(N)c(C#N)c(-c2ccccc2)c1C	none
Cc1nnc(SCC2=C(C(=O)O)N3C(=O)C(NC(=O)Cn4cnnn4)[C@@H]3SC2)s1 (stereo partly specified)	none (no result: DNA Pol III inh, Tau filament bind, Epigenetic mod, UbGFP stabilizer, HBB splice mod)
Cc1cc2cc(CN3C(=O)c4ccccc4C3=O)ccc2n1C	ALOX15 inhib inconclusive, Tau filament bind 20µM
CCOC(=O)c1c(C)c(C(=O)Nc2ccc(N(C)C)cc2)c(C)n1CC	Tau filament bind 16µM
Cc1ccc(OCC(=O)Nc2ccc(N3CCCC3)cc2)cc1C	ALOX15 inhib 5µM, Tau filament bind 1.6µM
Cc1ccc(C2C(C#N)=C(N)Oc3cc4c(cc32)OCO4)cc1 (stereo unspecified)	ALOX15 inhib inconclusive (no result: HBB splice mod)
Oc1ccc(Br)cc1CN1CCCCCCC1	none
Cc1cc(Nc2ccc(O)cc2)ccc1N	ALOX15 inhib inconclusive, Tau filament bind 2µM (no result: Epigenetic mod, UbGFP stabilizer)
Clc1cc2c(c(CSC3=NCN(CC4CC4)CN3)c1)OCOC2	none
COc1ccc(Cc2nnc3n2N=C(c2cc4ccccc4o2)CS3)cc1OC	Tau filament bind 32µM
CCCCCCCCC/C=C/CC1CC(=O)OC1=O (stereo unspecified)	none (no result: Epigenetic mod, UbGFP stabilizer)
CC1=C(C#N)c2nc(N)c(C#N)c(C)c2/C1=C\c1ccccc1	ALOX15 inhib 40µM
Cn1c(=O)oc2cc(S(=O)(=O)NCCC(=O)N3CCc4ccccc43)ccc21	Tau filament bind 16µM
CCc1ccc(C2C(C#N)=C(N)SC(N)=C2C#N)s1	ALOX15 inhib 10µM, Tau filament bind 25µM
COc1ccc2[nH]c3c(c2c1)CN(C)CC3	ALOX15 inhib inconclusive, Tau filament bind 25µM
CCOC(=O)C1CCCN(C(=O)c2cnn3c(C(F)(F)F)cc(-c4ccccc4)nc23)C1 (stereo unspecified)	Tau filament bind 13µM
COc1ccccc1N1CCN(CCOc2c(OC)cccc2OC)CC1	none (no result: ALOX15 inhib, DNA Pol III inh, Tau filament bind, UbGFP stabilizer, HBB splice mod)
C=C1CC[C@@H]2[C@](C)(CC[C@@H](O)[C@]2(C)CO)[C@@H]1C/C=C1/C(=O)OC[C@H]1O	none (no result: ALOX15 inhib, HBB splice mod)
O=c1[nH]c2cc3c(cc2cc1CN(Cc1ccccc1)Cc1nnnn1Cc1ccco1)OCCO3	ALOX15 inhib 32µM
NC(=O)C[C@H](N)C(N)=O	none
O=C1CCNc2cc3ccccc3cc21	ALOX15 inhib inconclusive, Tau filament bind 20µM
Brc1ccc2[nH]c3nc(SCCN4CCOCC4)nnc3c2c1	Tau filament bind 13µM
O=C(CNCC1CCCO1)Nc1ccc(N2CCCCCC2)cc1 (stereo unspecified)	Tau filament bind 32µM (no result: HBB splice mod)
CCN(C(=O)CN1CCCc2ccccc21)c1c(N)n(Cc2ccccc2)c(=O)[nH]c1=O	none
Cc1cc(NC(=O)c2cc(-c3ccncc3)nc3c(C)cccc23)no1	Tau filament bind 3.2µM
COCCn1c(=O)c(-c2cccc(C#N)c2)nc2cnc(OCc3ccccc3)nc21	Tau filament bind 25µM
